Measured values reported in PubChem BioAssay.
Values without a mark were called inactive. Where a call stands in place of a potency, no number is given. For some assays here: Potency and affinity values are given separately. The source made the active and inactive calls. Unless noted, no rule for the calls is given here.

Columns and labels:
[1] = antimalarial activity against Dd2 strain (AID 2302;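 active = growth inhibition above 50% at the single 2 µM test dose, taken to imply half-maximal potency below 2 µM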); conditions: P. falciparum Dd2 in RBCs, LDH growth readout, 72 h; at 2 µM; hits give high values
[2] = human hepatoma cell viability loss – ATP luminescence, cytotoxicity control for P. falciparum antimalarial project, primary screen (AID 2303;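 active = inhibition above 50%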); conditions: HepG2 viability, 24-48 h, at 10 µM, hits give high values
[3] = molecular target: L-lactate dehydrogenase (Plasmodium falciparum (isolate CDC / Honduras)) (UniProt Q27743); experiment: PfLDH activity inhibition – cell lysate, 3D7 strain, counter-screen for P. falciparum growth inhibition project (AID 2304); conditions: P. falciparum 3D7 crude extract, LDH APAD/NBT absorbance; at 2 µM; hits give high values
[4] = inhibition of 3D7 malaria parasite growth – strain 3D7 (AID 2306); conditions: P. falciparum 3D7 erythrocytic growth, LDH absorbance, 72 h; at 2 µM; hits give high values
[5] = molecular target: Calcium-dependent protein kinase 1 (Plasmodium falciparum (isolate 3D7)) (UniProt P62344); experiment: PfCDPK1 kinase inhibitors, biochemical, TCAMS library (AID 1159585; cut-off not given, nearly all actives have IC50 up to about 0.98 µM;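 also: inhibitors leave more ATP so luminescence rises with inhibition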); conditions: recombinant PfCDPK1, Kinase-Glo ATP depletion luminescence
[6] = molecular target: Plasmodium falciparum protein kinase 6 (PK6, PF3D7_1337100) (UniProt Q8IDW1); experiment: PfPK6 kinase inhibitors, biochemical, TCAMS library (AID 1159586); conditions: recombinant PfPK6, Kinase-Glo ATP depletion luminescence
[7] = molecular target: Protein kinase 7 (PK7), Plasmodium falciparum 3D7 (PF3D7_0213400) (UniProt Q7YTF7); experiment: inhibition of Plasmodium PK7 catalytic activity – biochemical, TCAMS antimalarial set, Kinase-Glo luminescence (AID 1159587); conditions: recombinant PfPK7, Kinase-Glo ATP depletion luminescence
[8] = molecular target: Calcium-dependent protein kinase 4 (Plasmodium falciparum (isolate 3D7)) (UniProt Q8IBS5); experiment: PfCDPK4 kinase inhibitors, biochemical, TCAMS library (AID 1159588; cut-off not given, nearly all actives have IC50 up to about 0.91 µM); conditions: recombinant PfCDPK4, Kinase-Glo ATP depletion luminescence
Sequence of Calcium-dependent protein kinase 4 (Plasmodium falciparum (isolate 3D7)) (Q8IBS5 whole entry, looked up): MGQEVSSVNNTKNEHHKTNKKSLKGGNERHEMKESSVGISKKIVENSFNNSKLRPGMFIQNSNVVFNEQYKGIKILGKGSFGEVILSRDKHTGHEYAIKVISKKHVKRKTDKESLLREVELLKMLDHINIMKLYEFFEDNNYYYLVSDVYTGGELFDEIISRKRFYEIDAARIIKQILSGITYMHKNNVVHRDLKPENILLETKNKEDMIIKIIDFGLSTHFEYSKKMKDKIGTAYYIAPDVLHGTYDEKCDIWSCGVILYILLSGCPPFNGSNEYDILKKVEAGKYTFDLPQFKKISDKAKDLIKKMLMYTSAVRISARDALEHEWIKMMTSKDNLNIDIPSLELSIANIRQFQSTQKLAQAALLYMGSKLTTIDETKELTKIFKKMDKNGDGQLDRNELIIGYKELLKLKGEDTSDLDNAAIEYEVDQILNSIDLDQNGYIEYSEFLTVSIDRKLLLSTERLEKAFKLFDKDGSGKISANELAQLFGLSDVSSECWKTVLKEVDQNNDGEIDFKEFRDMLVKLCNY

Sequence of Calcium-dependent protein kinase 1 (Plasmodium falciparum (isolate 3D7)) (P62344 whole entry, looked up): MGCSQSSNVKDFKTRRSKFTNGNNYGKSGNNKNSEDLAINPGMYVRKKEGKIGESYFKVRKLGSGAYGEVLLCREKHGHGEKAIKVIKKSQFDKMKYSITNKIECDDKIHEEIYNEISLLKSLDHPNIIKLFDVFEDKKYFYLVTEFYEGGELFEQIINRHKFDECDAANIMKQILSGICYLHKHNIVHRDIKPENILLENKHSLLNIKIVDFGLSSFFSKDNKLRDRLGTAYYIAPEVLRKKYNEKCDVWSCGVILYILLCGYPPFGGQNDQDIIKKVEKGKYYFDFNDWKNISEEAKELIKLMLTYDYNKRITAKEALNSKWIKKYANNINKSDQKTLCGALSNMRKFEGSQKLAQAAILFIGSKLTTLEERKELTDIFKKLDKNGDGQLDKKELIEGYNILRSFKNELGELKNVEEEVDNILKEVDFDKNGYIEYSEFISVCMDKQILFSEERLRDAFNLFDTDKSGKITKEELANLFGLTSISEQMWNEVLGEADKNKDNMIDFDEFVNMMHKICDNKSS
Sequence of L-lactate dehydrogenase (Plasmodium falciparum (isolate CDC / Honduras)) (Q27743 whole entry, looked up): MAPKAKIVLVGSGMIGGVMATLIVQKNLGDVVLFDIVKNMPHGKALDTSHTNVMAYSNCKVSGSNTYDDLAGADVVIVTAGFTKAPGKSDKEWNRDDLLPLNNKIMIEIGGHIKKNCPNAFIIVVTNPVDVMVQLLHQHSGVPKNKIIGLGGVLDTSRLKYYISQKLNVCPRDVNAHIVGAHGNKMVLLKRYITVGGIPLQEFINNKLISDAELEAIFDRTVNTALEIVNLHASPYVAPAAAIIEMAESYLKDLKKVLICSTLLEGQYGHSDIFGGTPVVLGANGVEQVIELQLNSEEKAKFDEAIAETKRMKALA
Sequence of Plasmodium falciparum protein kinase 6 (PK6, PF3D7_1337100) (Q8IDW1 1-305): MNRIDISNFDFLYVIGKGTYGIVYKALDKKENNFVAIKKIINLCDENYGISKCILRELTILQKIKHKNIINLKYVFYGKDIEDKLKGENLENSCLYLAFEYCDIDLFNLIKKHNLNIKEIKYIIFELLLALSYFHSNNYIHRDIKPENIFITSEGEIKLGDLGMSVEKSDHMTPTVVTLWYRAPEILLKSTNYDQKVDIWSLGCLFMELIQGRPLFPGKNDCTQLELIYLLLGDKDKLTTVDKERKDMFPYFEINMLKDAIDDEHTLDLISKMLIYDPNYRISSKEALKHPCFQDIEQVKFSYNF
Sequence of Protein kinase 7 (PK7), Plasmodium falciparum 3D7 (PF3D7_0213400) (Q7YTF7 1-343): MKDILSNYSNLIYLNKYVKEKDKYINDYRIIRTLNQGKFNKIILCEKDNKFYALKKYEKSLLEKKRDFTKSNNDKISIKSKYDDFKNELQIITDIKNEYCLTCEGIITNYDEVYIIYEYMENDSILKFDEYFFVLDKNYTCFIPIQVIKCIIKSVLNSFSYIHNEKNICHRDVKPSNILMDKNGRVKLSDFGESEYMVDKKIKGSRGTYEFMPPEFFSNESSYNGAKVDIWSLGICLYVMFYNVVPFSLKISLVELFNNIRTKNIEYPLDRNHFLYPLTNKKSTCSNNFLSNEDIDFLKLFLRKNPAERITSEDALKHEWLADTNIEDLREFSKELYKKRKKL

Compound | growth inhibition [1] | inhibition [2] | inhibition [3] [%] | growth inhibition [4] | outcome [5] | outcome [6] | outcome [7] | outcome [8]
OC[C@H](Nc1nc(C(Oc2ccccc2)c2ccccc2)nc2[nH]ncc12)c1ccccc1 (stereo not given in full) | 45% | 0% | -4 | 98% (active) | inactive | inactive | inactive | inactive
CCNS(=O)(=O)c1ccc(Oc2ccc([N+](=O)[O-])cc2)cc1 | 85% (active) | 1% | 1 | 94% (active) | inactive | inactive | inactive | inactive
CC(C)(C)c1cc(C(=O)N2CCN(c3nccnc3C#N)CC2)n(Cc2ccccc2)n1 | 93% (active) | -11% | -9 | 100% (active) | inactive | inactive | inactive | inactive
CCC(C)CN1CCN(c2cc(NC(=O)c3cccs3)ccn2)C(C)C1 (stereo not given) | 72% (active) | 5% | 0 | 88% (active) | inactive | inactive | inactive | inactive
CN(C)CCCn1c(C(=O)OC(c2ccccc2)c2ccccc2)cc2cc(OCc3ccccc3)ccc21 | 85% (active) | 12% | 0 | 82% (active) | inactive | inactive | inactive | inactive
COc1ccc(CNCc2ccsc2)cc1-c1ccc(S(=O)(=O)NCCN2CCCC2)c(C)c1 | 43% | 49% | -1 | 85% (active) | inactive | inactive | inactive | inactive
OC1CCCN(Cc2ccc(-c3ccc(-c4nc5ccc(F)cc5[nH]4)cc3)cc2)C1 (stereo not given) | 79% (active) | 55% (active) | 2 | 100% (active) | inactive | inactive | inactive | inactive
CC[C@H](NC(=O)c1c(CN2CCC(N3CCCCC3)CC2)c(-c2ccccc2)nc2c(Cl)c(O)ccc12)c1ccccc1 | 66% (active) | -1% | -3 | 101% (active) | inactive | inactive | inactive | inactive
c1ccc2nc(NCCCCCCCCNc3ccc4ccccc4n3)ccc2c1 | 37% | 52% (active) | -5 | 100% (active) | inactive | inactive | inactive | inactive
CCn1ccc2c(N3CCCC3=O)cc(C(=O)N[C@@H](Cc3ccccc3)[C@H](O)CNC(C)(C)CCCC(C)C)cc21 | 98% (active) | 11% | -3 | 96% (active) | inactive | inactive | inactive | inactive
Cc1cccc2[nH]c(-c3ccc(-c4cccc(CNC(C)C)c4)s3)nc12 | 97% (active) | 12% | 2 | 100% (active) | inactive | inactive | inactive | inactive
O=C(Nc1nc(-c2ccccn2)cs1)c1ccccc1COc1ccccc1 | 42% | 34% | -2 | 83% (active) | inactive | inactive | inactive | inactive
CC(C)NCc1cccc(-c2cccc(NC(=O)c3ccc(C#N)cc3)c2)c1 | 20% | 18% | 0 | 97% (active) | inactive | inactive | inactive | inactive
O=C(Nc1ccc(Cl)cc1)c1ccc(CN2CCCN(Cc3ccsc3)CC2)cc1 | 1% | 48% | 4 | 88% (active) | inactive | inactive | inactive | inactive
CC(C)CC(NC(=O)c1cc2ccccc2s1)C(=O)N1CCCCCC1c1ccc(C(C)(C)C)cc1 (stereo not given) | 39% | 23% | -2 | 91% (active) | inactive | inactive | inactive | inactive
FC(F)(F)c1ccc2nccc(NN=Cc3ccccc3)c2c1 | 2% | 7% | -1 | 92% (active) | inactive | inactive | inactive | inactive
CCC(O)c1ccc(Br)cc1NC(=O)c1cccc(Cl)c1 (stereo not given) | 52% (active) | -3% | -5 | 80% (active) | inactive | inactive | inactive | inactive
CO/C(=C\C=C\c1cc2cc(Cl)c(Cl)cc2[nH]1)C(=O)NCCCNCCN(C)c1ccccc1 | 55% (active) | 33% | 2 | 100% (active) | inactive | inactive | inactive | inactive
COc1ccc(C(=O)Nc2ccc3nc(N4CCCCC4)cc(C)c3c2)cc1[N+](=O)[O-] | 7% | 17% | -9 | 96% (active) | inactive | inactive | inactive | inactive
COCn1ncc2cc(-c3cccc(NC(=O)c4csc(NC(C)=O)n4)c3)ccc21 | 68% (active) | 0% | 7 | 89% (active) | inactive | inactive | inactive | inactive

Compound | growth inhibition [1] | inhibition [2] | inhibition [3] [%] | growth inhibition [4] | outcome [5] | outcome [6] | outcome [7] | outcome [8]
CCCCCCN1CCCN(Cc2ccc(C(=O)Nc3cccc(CC)c3)cc2)CC1 | 54% (active) | 31% | -3 | 85% (active) | inactive | inactive | inactive | inactive
COc1ccc2cc(-c3nc(-c4c(Cl)cccc4Cl)[nH]c3-c3ccnc(NCCC4CCCN4C)c3)ccc2c1 (stereo not given) | 82% (active) | 11% | 2 | 100% (active) | inactive | inactive | inactive | inactive
CC(C)CN1CCN(c2nc(C#N)c3c(c2C(=S)NC2CCCCC2)CC(C)(C)OC3)CC1 | 99% (active) | -4% | -2 | 101% (active) | inactive | inactive | inactive | inactive
O=C(NCC1CCN(Cc2ccc3c(c2)OCCO3)C1)c1cc(-c2cccc(C(F)(F)F)c2)cs1 (stereo not given) | 1% | 31% | 4 | 101% (active) | inactive | inactive | inactive | inactive
Cc1cc(N[C@@H](Cc2ccccc2)C(=O)NCCc2ccccc2)nc(NCCc2cccs2)n1 | 84% (active) | 12% | 4 | 99% (active) | inactive | inactive | inactive | inactive
Clc1ccc(-c2ncc(-c3ccncc3)[nH]2)cc1Cl | 63% (active) | 1% | -5 | 96% (active) | inactive | inactive | inactive | inactive
COc1ccc(NC(=O)C2c3ccccc3C(=O)N(C3CCCC3)C2c2cccs2)cc1OC (stereo not given) | 96% (active) | -5% | -2 | 90% (active) | inactive | inactive | inactive | inactive
CC(C)(c1ccccc1)c1ccc(O)c(CN2CCOCC2)c1 | 88% (active) | -7% | 2 | 99% (active) | inactive | inactive | inactive | inactive
Oc1ccc2[nH]c(-c3ccc(F)cc3F)nc2c1CN1CCC(O)(c2ccccc2)CC1 | 70% (active) | 16% | -2 | 96% (active) | inactive | inactive | inactive | inactive
CCSc1nc2sc3c(c2c(=O)n1-c1ccccc1)CCN(C)C3 | 71% (active) | 16% | -3 | 83% (active) | inactive | inactive | inactive | inactive
C=CCOC(=O)N1CCC(CNCc2cccc(-c3cccc(-c4nc5ccccc5[nH]4)c3)c2)C1 (stereo not given) | 46% | 16% | -3 | 100% (active) | inactive | inactive | inactive | inactive
CN1CCc2cc(I)c(O)cc2C1Cc1ccccc1Cl (stereo not given) | 96% (active) | -7% | -2 | 98% (active) | inactive | inactive | inactive | inactive
COc1ccc(-n2ccnc2SCC(=O)Nc2cccc(C(F)(F)F)c2)c(OC)c1 | 88% (active) | -10% | 3 | 98% (active) | inactive | inactive | inactive | inactive
COc1ccc2cc(-c3nc(-c4c(Cl)cccc4Cl)[nH]c3-c3ccnc(NCCCN4CCN(C)CC4)c3)ccc2c1 | 80% (active) | 10% | -5 | 98% (active) | inactive | inactive | inactive | inactive
N#Cc1cccc(NC(=O)NC2CCN(CCCCCNC(=O)/C=C/c3ccc(Cl)c(Cl)c3)CC2)c1 | 7% | 31% | 0 | 100% (active) | inactive | inactive | inactive | inactive
CC(C)N1CCN(c2ccc(OCCCCN3CCN(c4cccc(Cl)c4Cl)CC3)cc2Cl)CC1 | 34% | 63% (active) | -1 | 89% (active) | inactive | inactive | inactive | inactive
c1cnc2ccc(NCc3ccc(-c4ccc(CNC5CCCC5)cc4)cc3)cc2c1 | 21% | 27% | -2 | 97% (active) | inactive | inactive | inactive | inactive
CCCNC(=O)Nc1cc2cc(-c3ccc(CN4CCCC4)cc3)ccc2n2c(C)nnc12 | 11% | 67% (active) | 0 | 93% (active) | inactive | inactive | inactive | inactive
CCc1c(CCNCCCCCCNCCc2ccccc2)ccc(OC)c1OC | 3% | 33% | -2 | 102% (active) | inactive | inactive | inactive | inactive
O=C(Nc1ccc(Br)cc1)c1cc(Br)ccc1NS(=O)(=O)c1ccc(C(F)(F)F)cc1 | 56% (active) | 53% (active) | 2 | 100% (active) | inactive | inactive | inactive | inactive
